Laboratory results as given in PubChem BioAssay (Tox21).
Inconclusive results are not listed. The source made the active and inactive calls. The call rests on the fitted dose curve; in most records, active means well fitted curve in the direction sought with a large enough effect in the repeat runs; inconclusive means weak or mixed curves; inactive means no such curve, though single readings can be large; an effect the other way counts as inactive or inconclusive.

Assays:
[1] = qHTS assay for identifying genotoxic compounds that show differential cytotoxicity against isogenic chicken DT40 cell lines with known DNA damage response pathways - wild type cell line (AID 743012); further: nearly all actives have a fitted effect of over 60% in size
How it was run: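 Quantitative HTS on parental DT40 cells: 40 h compound treatment at 37 C/5% CO2, with viability then determined by CellTiter-Glo luminescence. Values serve as the DNA repair-proficient reference for differential cytotoxicity.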

[2] = qHTS assay for identifying genotoxic compounds that show differential cytotoxicity against isogenic chicken DT40 cell lines with known DNA damage response pathways - Rev3 mutant cell line (AID 743014); further: nearly all actives have a fitted effect of over 55% in size
[3] = qHTS assay for identifying genotoxic compounds that show differential cytotoxicity against isogenic chicken DT40 cell lines with known DNA damage response pathways - Rad54/Ku70 mutant cell line (AID 743015); further: nearly all actives have a fitted effect of over 60% in size

Measured: Potency
Potency means the concentration at half of the fitted maximal effect.

COC(=O)[C@]12CCC(C)(C)C[C@H]1[C@H]1C(=O)C=C3[C@@]4(C)C=C(C#N)C(=O)C(C)(C)[C@@H]4CC[C@@]3(C)[C@]1(C)CC2
active: [1] 596 nM | [2] 841 nM | [3] 596 nM
